Measured values from PubChem BioAssay AID602373 (National Center for Advancing Translational Sciences (NCATS), 2012).
Several values for one entry are separate records, joined by “and”; a condition that tells them apart may be missing. Equal entries are not always repeated. Inconclusive results are not listed. A call without a number means that no potency is given here. Activity calls are given as the source filed them. Calls follow the shape of the dose curve; as a rule, active = well fitted inhibition curve with a large enough effect; inconclusive = small, poorly fitted or top-dose-only effect; inactive = no such curve, though single readings can be large or run the other way.

Test: qHTS Assay for Inhibitors of Bacillus subtilis Sfp phosphopantetheinyl transferase (PPTase): Hepg2 Assay
Conditions: HepG2 cytotoxicity counter-screen; series mostly up to 46.1 µM
Excerpt: The covalent attachment of a phosphopantetheinyl (4'-PP) arm to a variety of synthases and other proteins is a key posttranslational protein modification. The 4'-PP is installed on the proteins post-translationally from coenzyme A (CoA) on a conserved serine residue by action of phosphopantetheinyl transferase (PPTase) enzymes. Phosphopantetheinylation is essential for synthase activity, and removal of the PPTase gene precludes natural product synthesis in microorganisms, or in the case of fatty acid biosynthesis, renders the organism unviable. PPTase enzymes belong to a distinct structural superfamily. Within bacteria, these enzymes are grouped into two classes based upon primary structure, the AcpS-Type and Sfp-Type PPTases.
Sfp-type PPTases, corresponding to an activator of surfactin production in Bacillus subtilis, are responsible for modifying type I polyketide and nonribosomal peptide synthases of prokaryotes. Sfp-type PPTases are responsible for the activation of a variety of pathogen-associated virulence factors. Among these compounds are toxins such as mycolactone from Mycobacterium ulcerans, siderophores such as vibriobactin from Vibrio cholerae or mycobactin from Mycobacterium tuberculosis, as well as the mycolic acids which form the waxy cell wall of Mycobacteria. The biosyntheses of these natural products are considered attractive targets for drug design.
In search of small molecule Sfp-PPTase inhibitors, a fluorescence quenching assay was developed for detection of Bacillus subtilis Sfp-PPTase enzymatic activity in a miniaturized high-throughput format. The consensus ybbr acceptor peptide […] was N-terminally labeled with Black Hole Quencher-2 (BHQ-2) and used in combination with rhodamine-labeled coenzyme A as a co-substrate.
Phosphopantetheinyl transfer is a process essential to cellular viability and maintenance in all forms of life. Cell-permeable and stable compounds acting as PPTase inhibitors are anticipated to be growth inhibitory agents. This assay sought to assess the toxicity of test compounds in the HepG2 hepatocarcinoma cells; a human cell line whose use additionally determines the toxicity of test article metabolites.
NIH Chemical Genomics Center [NCGC]
NIH Molecular Libraries Probe Centers Network [MLPCN]
Assay Submitter (PI): Michale Burkart, University of California, San Diego
Test compounds' toxicity was assessed by measuring cellular ATP content using a luciferase-coupled ATP quantitation assay (CellTiter-Glo; Promega, Madison, WI). In this assay, luminescent signal is proportional to amount of ATP, and thus to the number of metabolically competent cells. Briefly, Hepg2 cell suspension (5 uL, 4 x 10^5 cells/mL) was dispensed into 1,536-well tissue-culture treated white/solid bottom assay plates (Greiner Bio-One North America, Monroe, NC) using a Flying Reagent Dispenser (Aurora Discovery, Carlsbad, CA). Cells were incubated at 37 deg C for 6 hr to allow for cell attachment, followed by addition of compounds via pin tool (Kalypsys, San Diego, CA). After compound addition, plates were incubated for 48 hr at 37 deg C. At the end of the incubation period, CellTiter-Glo reagent (5 uL) was added, plates were incubated at room temperature in the dark for 30 min, and the luminescence intensity of each well was determined using a ViewLux plate reader (PerkinElmer, Shelton, CT). The positive control was 92 uM and 41 uM of tetra-N-Octylammonium bromide, and the negative control was DMSO.

Structure (SMILES) | Potency
S=C(Nc1cc(Cl)ccn1)N1CCN(c2cc(Cl)cc(Cl)c2)CC1 | 9.96 µM (active)
Cc1cc(C)nc(NC(=S)N2CCN(c3ccc(N4CCCC4)nn3)CC2)c1 | inactive
CN(C)c1ccc2nc(NC(=S)N3CCN(c4cccc(C(F)(F)F)c4)CC3)sc2c1 | 8.88 µM (active)
Cc1ccnc(NC(=S)NCCN(C)c2cccc(C(F)(F)F)c2)c1 | inactive
Cc1cc(C)nc(NC(=S)N2CCN(c3cnc4nccn4c3)CC2)c1 | inactive
COc1cccc(NC(=S)N2CCN(c3ccc(C(F)(F)F)cc3[N+](=O)[O-])CC2)n1 | inactive
Cc1ccnc(NC(=S)NC2CCN(c3cccc(C(F)(F)F)c3)CC2)c1 | inactive
FC(F)(F)c1cc(N2CCN(C(=S)Nc3cc(Cl)ccn3)CC2)cc(C(F)(F)F)c1 | 15.8 µM (active)
Cc1ccnc(NC(=S)N2CCCN(c3cccc(C(F)(F)F)c3)CC2)c1 | 25 µM (active)
COc1cccc(NC(=S)N2CCN(c3ccc(Cl)c(Cl)c3)CC2)n1 | inactive
Cc1cc(C)nc(NC(=S)N2CCN(c3ccc4c(c3)OCO4)CC2)c1 | inactive
Cc1ccnc(NC(=S)N2CCN(c3ccc(Cl)c(Cl)c3)CC2)c1 | 28.1 µM (active)
Cc1cc(C)nc(NC(=S)N2CCN(c3cccc(S(C)(=O)=O)c3)CC2)c1 | inactive
Cc1ccc(N2CCN(C(=S)Nc3cc(C)ccn3)CC2)cc1 | inactive
Cc1cc(C)nc(NC(=S)N2CCN(c3ccc(Cl)cc3F)CC2)c1 | inactive
Cc1ccnc(NC(=S)N2CCN(c3ccc(Br)cc3)CC2)c1 | inactive
Cc1cc(C)nc(NC(=S)N2CCN(c3ncccc3C#N)CC2)c1 | inactive
Cc1cc(C)nc(NC(=S)N2CCN(c3ccc(C(=O)O)cc3)CC2)c1 | inactive
CCN1CCN(C(=S)c2ccc(O)cc2)CC1 | inactive
Cc1cc(C)nc(NC(=S)N2CCN(Cc3cccc4ccccc34)CC2)c1 | inactive

Structure (SMILES) | Potency
FC(F)(F)c1cccc(N2CCN(C(=S)Nc3nccc4ccccc34)CC2)c1 | inactive
Cc1cc(C)nc(NC(=S)N2CCN(c3ccc4ncccc4c3[N+](=O)[O-])CC2)c1 | inactive
COc1cccc(NC(=S)N2CCN(c3cccc(Cl)c3Cl)CC2)n1 | inactive
Cc1ccnc(NC(=S)N2CCN(c3cccc(C(F)(F)F)c3)CC2)c1 | 28.1 µM (active) and 9.96 µM (active) and 25 µM (active)
COc1cccc(NC(=S)N2CCN(c3ccc(Cl)cc3Cl)CC2)n1 | inactive
Cc1cc(C)nc(NC(=S)N2CCN(c3ccc(C(F)(F)F)cc3[N+](=O)[O-])CC2)c1 | inactive
COc1cccc(NC(=S)N2CCN(c3cccc(C(F)(F)F)c3)CC2)n1 | 28.1 µM (active)
Cc1cc(C)nc(NC(=S)N2CCN(c3ccccn3)CC2)c1 | inactive
FC(F)(F)c1cccc(N2CCN(C(=S)Nc3ncnc4ccccc34)CC2)c1 | inactive
FC(F)(F)c1cccc(N2CCN(C(=S)Nc3cc4ccccc4cn3)CC2)c1 | inactive
COc1ccnc(NC(=S)N2CCN(c3ncc(C(F)(F)F)cc3Cl)CC2)c1 | inactive
Cc1cc(C)nc(NC(=S)N2CCN(Cc3c(F)cccc3Cl)CC2)c1 | inactive
Cc1cc(C)nc(NC(=C(C#N)C#N)N2CCN(c3cccc(C(F)(F)F)c3)CC2)c1 | inactive
Cc1cc(C)nc(NC(=S)N2CCN(S(=O)(=O)c3cccc(C(F)(F)F)c3)CC2)c1 | inactive
COc1cccc(NC(=S)N2CCN(c3ccccc3C(F)(F)F)CC2)n1 | inactive
COc1ccnc(NC(=S)N2CCN(c3ccc(Cl)cc3Cl)CC2)c1 | inactive
S=C(Nc1cc(Cl)ccn1)N1CCN(c2ccc(Cl)cc2Cl)CC1 | inactive
Cc1cc(C)nc(NC(=S)N2CCN(c3noc4ccccc34)CC2)c1 | inactive
Cc1cc(C)nc(NC(=S)N2CCN(c3cc(F)cc(F)c3)CC2)c1 | inactive
CC(=O)N1CCN(C(=S)Nc2cc(C)ccn2)CC1 | inactive
